# Experimental data: PubChem BioAssay AID588342 (National Center for Advancing Translational Sciences (NCATS), 2011)
# Out of some 360,000 compounds screened, about 25,000 (6.9%) were called active. Inconclusive results (about 9%) are left out. For the sample, actives were picked, then their nearest neighbours and some compounds at random. A number with no mark means an inactive call. Calls follow the shape of the dose curve; as a rule, active = well fitted inhibition curve with a large enough effect; inconclusive = small, poorly fitted or top-dose-only effect; inactive = flat fitted curve, though single readings scatter.
# Target: Luciferin 4-monooxygenase (Photinus pyralis) (UniProt P08659)
# Sequence (P08659 whole entry, looked up): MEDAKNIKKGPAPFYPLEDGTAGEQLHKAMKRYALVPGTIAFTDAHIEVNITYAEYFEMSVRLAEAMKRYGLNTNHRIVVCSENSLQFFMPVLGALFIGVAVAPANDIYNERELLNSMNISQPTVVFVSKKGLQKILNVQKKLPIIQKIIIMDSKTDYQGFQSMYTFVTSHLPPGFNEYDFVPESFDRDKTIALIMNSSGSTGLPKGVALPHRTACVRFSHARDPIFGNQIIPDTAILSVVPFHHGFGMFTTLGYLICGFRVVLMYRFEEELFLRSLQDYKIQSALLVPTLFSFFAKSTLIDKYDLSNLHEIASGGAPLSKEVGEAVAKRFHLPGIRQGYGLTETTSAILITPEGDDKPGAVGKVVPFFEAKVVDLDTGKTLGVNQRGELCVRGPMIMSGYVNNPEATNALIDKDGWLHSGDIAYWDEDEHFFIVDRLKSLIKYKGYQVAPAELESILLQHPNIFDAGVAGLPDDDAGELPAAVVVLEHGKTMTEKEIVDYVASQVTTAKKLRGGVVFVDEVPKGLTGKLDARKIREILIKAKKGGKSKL
# Experiment: qHTS profiling assay for firefly luciferase inhibitor/activator using purifed enzyme and Km concentrations of substrates (counterscreen for miR-21 project); also: nearly all actives have a fitted effect of over 55% in size;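 as to activity change, negative = inhibition: plate controls were vehicle for no effect and reference inhibitor for full effect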
# Settings: purified FLuc, luminescence inhibition; series mostly up to 57.5 µM; activity change, negative = inhibition: at the top concentration
# From the text: MLPCN Grant: 1 R21 NS059478-01 (miR-21 grant) Assay Provider: NCGC NCGC Assay Overview: Firefly (Photinus pyralis) luciferase is one of the most commonly used transcriptional reporters for a number of reasons. It is considered one of the more dynamically responsive reporters -that is, responsive to changes in reporter transcription - as it requires no post-translational modifications and is enzymatically active directly after protein synthesis (Wood, 1998). Additionally, the half-life of the luciferase protein is short relative to other reporter-gene products (Wood, 1995). Whereas reporters with long half-lives potentially allow for increased signal due to accumulation of reporter-gene product, once accumulated in the cell, dynamic changes in reporter-gene expression may be difficult to detect(Fan and Wood, 2007; Almond et al., 2004). It has been shown that wild-type P. pyralis luciferase has a half-life of approximately […] hours in mammalian cells (Thompson et al., 1991). Firefly luciferase reporter-gene assays are also generally considered one of the most sensitive assay types (Wood, 1995; Wood, 1998). Although light produced in a bioluminescence reaction is of lower intensity than that produced during fluorescence emission, this is offset by little to no background light inherent to luminescent assays. Thus the luciferase reporter can be expressed at much lower levels than fluorescent proteins while still providing robust signal. # However, it was initially observed, in 1991, by Thompson et al., that compounds that resemble the substrates of firefly luciferase (FLuc) can act as competitive inhibitors of the enzyme, and that these compounds, upon interaction with luciferase in the cell, can actually stabilize the protein and increase its half-life. Accumulated intracellular FLuc protein can be measured as an increase in luminescence signal, upon addition of detection reagents (which contain high concentrations of FLuc substrates) commonly used in high-throughput screening. In cell-based reporter gene assays that use FLuc as the reporter gene to quantitate the potential influence of a given compound against the target biology, this apparent increase in luminescence can mistakenly be interpreted as identification of a compound that is active against the target of interest. This is the case for the miR-21 FLuc reporter gene assay used to identify inhibitors of the miR-21 pathway (PubChem AID 2289) - compounds of interest will inhibit miR-21 biogenesis/expression or activity, and are identified by causing an increase in luminescence, due to increased FLuc translation. However, FLuc inhibitory compounds that stabilize the FLuc protein will give an identical read-out, making it difficult to distinguish compounds that are active against the target from those active against FLuc. Previous profiling work to determine the prevalence of compounds that affect FLuc enzymatic activity (PubChem AID 411) identified that ~3% of the MLSMR library (then at ~72K) inhibited FLuc. […] Since the MLSMR had grown to ~350K compounds, and since it was expected that a significant percentage of compounds found active in the miR-21 FLuc assay would be FLuc inhibitors, the library was screened for activity against FLuc using a biochemical assay of purified FLuc and KM concentrations of FLuc substrates (D-luciferin and ATP).
# NCGC Assay Protocol Summary: Reagents: 50mM Tris acetate, pH 7.5; 10mM Mg acetate; 10uM D-luciferin (Sigma #L9504); 10uM ATP; 0.01% Tween-20; 0.05% BSA; 10nM P. pyralis luciferase (Sigma #L9506) Control compounds used were two known firefly luciferase inhibitors (compounds (2) and (5) in Auld et al., 2010), and DMSO. […]
Compound,Potency,"activity change, negative = inhibition"
COc1ccc(-c2nn3c(=O)cc(CN4CCN(C(=O)c5ccc(OC)c(OC)c5)CC4)nc3s2)cc1,,-1.63%
CC(C)c1ccc(S(=O)(=O)N2CCC3(CC2)OCCO3)cc1,,0.935%
Fc1cccc(Cc2noc(CN3CCN(c4cnccn4)CC3)n2)c1,,2.61%
CC(C)(C)C1CCc2c(sc(NC(=O)c3ccccc3F)c2C(=O)N2CCCCC2)C1 (configuration not stated),,-0.0444%
Cc1nc(NC(=O)c2cccc(Cl)c2)sc1-c1csc(Nc2cccc(Cl)c2)n1,,-19.1%
COc1cccc(-n2c(=O)c3c(C)c(C(=O)N(C)C)sc3n(Cc3cccc(C)c3)c2=O)c1,,-3.37%
CCCCc1ccc(NC(=S)NCCCN2CCOCC2)cc1,,-1.41%
O=S(=O)(c1cccs1)N1CCN(CCOc2ccccc2)CC1,,-0.715%
O=C(COc1ccc2oc3c(c2c1)CCCC3)Nc1ccccn1,1.07 µM (active),
COc1ccc(NC(=O)C2COc3ccccc3O2)cc1 (configuration not stated),16.9 µM (active),
O=C(Nc1ccc2c(c1)OCCO2)c1cnccn1,12 µM (active),
CCc1c(C)sc(NC(=O)c2ccc(Br)o2)c1C(=O)OC,,-14.9%
C/C(=N\NC(=O)CNC(=O)C(c1ccccc1)c1ccccc1)c1ccc(C)cc1,,2.35%
COc1ccccc1CNC(=O)COc1ccc(C)nc1[N+](=O)[O-],,2.76%
CC(C)COC(=O)c1ccc(NC(=O)C2C3C=CC(C3)C2C(=O)O)cc1 (configuration not stated),19 µM (active),
O=C(CCC(=O)N1CC2CCCN2c2ccccc21)NCc1ccccc1Cl (configuration not stated),,-11.2%
CCOc1cc(C(=O)Nc2nnc3n2CCS3)cc(OCC)c1OCC,,-0.836%
Cc1ccc(Cl)cc1N1CCN(C(=O)c2cccn3c(=O)c4cc(Cl)ccc4nc23)CC1,,-2.45%
Cc1cc(NS(=O)(=O)c2ccc3oc(=O)c4ncn(C)c4c3c2)ccc1Br,,-16.5%
Cc1ccc(CN2CCCOCCS2(=O)=O)cc1,,-0.0995%
O=C(Nc1ccc(CN2CCOCC2)cc1)c1cc(Cl)ccc1Cl,,-1.52%
COc1ccc(NC(=O)CCNS(=O)(=O)c2ccc3c(c2)CCCC(=O)N3)cc1Cl,,-9.31%
CCOc1ccc(N2CC(C)Cn3c2nc2c3c(=O)n(Cc3c(F)cccc3Cl)c(=O)n2C)cc1 (configuration not stated),,-2.6%
COc1ccccc1NC(=O)/C=C/C(N)=O,,-2.13%
CC(C)(C)C(=O)OCc1nc(-c2ccc(O)c(O)c2)cs1,4.26 µM (active),
COc1ccc(-c2nc(S(=O)(=O)c3ccccc3)c(N3CCCCC3)o2)cc1,,-1.77%

Compound,Potency,"activity change, negative = inhibition"
COc1ccc(/C=C/c2nc(C#N)c(NCc3ccc(F)cc3)o2)cc1OC,,-8.93%
O=C(c1ccncc1)N1CCN(c2ccc3ccccc3n2)CC1,,4.69%
O=C(/C=C\NCC(=O)c1ccccc1)c1ccccc1,12 µM (active),
Cc1sc2ncn(CC(=O)NCCCC(=O)N(C)Cc3ccccc3)c(=O)c2c1C,,1.87%
Fc1ccccc1/C=C1\CCCC2=C1Nc1ncnn1C2c1ccccc1F (configuration not stated),,2.39%
Fc1cccc(-n2ncc3c2ncn2nc(-c4ccccc4Cl)nc32)c1,,-1.28%
O=C(Cc1c(F)cccc1Cl)Nc1ncc([N+](=O)[O-])s1,21.3 µM (active),
CCOC(=O)C1CCN(C(=O)c2cccc(S(=O)(=O)N(CC)c3ccccc3)c2)CC1,,1.65%
NS(=O)(=O)c1ccc(CCNC(=O)COC(=O)COc2cccc(C(F)(F)F)c2)cc1,,3.88%
CC(=O)C1=C(C)NC(=O)NC1c1ccc2c(c1)OCO2 (configuration not stated),,4.8%
Cc1ccc(NC2=C(c3ccc(C(F)(F)F)cc3)C(=O)c3ccccc32)cc1F,,-4.5%
COc1ccc(-c2nc3n(c2Br)CCC3)cc1,7.57 µM (active),
CC(=O)c1ccc(NC(=O)c2ccc3c(Cl)c4c(nc3c2)CCCC4)cc1,,3.57%
Cc1ccc(-n2c(CNc3ccc(F)cc3)nnc2SCC(=O)N2CCOCC2)cc1,,5.25%
Cc1ccnc(-n2sc3ccccc3c2=O)n1,9.53 µM (active),
NC(=O)c1ccc(NC(=O)COC(=O)c2ccc([N+](=O)[O-])cc2)cc1,,-0.303%
O=c1[nH]n(-c2ccc([N+](=O)[O-])cc2)c(=O)c2ccccc12,,-4.92%
Cc1ccccc1NC(=O)c1cc(S(=O)(=O)N2CCOCC2)cs1,,-0.63%
COc1ccc(-c2[nH]nc(-c3ccccc3)c2-c2nc3ccccc3[nH]2)cc1,,-0.473%
Cc1ccc(-c2nc3ccccn3c2Nc2c(C)cccc2C)o1,,-6.56%
O=C(N/N=C/c1ccco1)c1csc2c1CCCC2,15.1 µM (active),
N#Cc1ccc(-c2cccs2)nc1SCc1ccc(Br)cc1,,-2.78%
CCCn1c(N)c(C(=O)CSc2nnc3n2CCCCC3)c(=O)[nH]c1=O,,3.94%
O=C(CCc1ccccc1Cl)Nc1ccc(S(=O)(=O)Nc2nccs2)cc1,,0.725%
O=C1CCNCCN1[C@H](CO)Cc1ccccc1,,1.19%
Cc1ccc(-c2nn(-c3ccccc3)cc2C(=O)Nc2cccc(S(=O)(=O)N3CCOCC3)c2)cc1,,-3.14%
